The whole screen tested about 65,000 compounds, of which about 2,100 (3.2%) showed an effect of 50% or more. The median lay at about -52%. For the sample, strong results were picked, then their nearest neighbours and some compounds at random.

In ChEMBL document CHEMBL4513216, “Probing the Open Global Health Chemical Diversity Library for Multistage-Active Starting Points for Next-Generation Antimalarials” (ACS Infect Dis, 2020) one finds INHIBITION data, which are given here for 104 compounds.

The test system of this test is Plasmodium falciparum. Put plainly: Screen against P. falciparum Asexual Blood Stage (ABS), at 5uM. It counts as functional, Dd2. Conditions: tested at 5 uM.
In the case of `Cc1noc(C)c1CN1C(=O)[C@@H]2CC[C@H]1CN(Cc1nccs1)C2`, the INHIBITION was -122%.
The result for `O=C(Cc1cccc(F)c1)N1CCN2C[C@H](Oc3cncnc3)C[C@H]2C1` reads -93.1%; that for `Brc1ccc(C2(CNCc3cc[nH]c3)CCOCC2)cc1`, 74.5%; that for `O=C(Cc1cnc(-c2c(Cl)cccc2Cl)s1)N1CCC2(CC1)OCCO2`, -87.1%.
In the case of `Cc1ccc(CN(CCN(C)C)C(=O)Cc2cn3ccccc3n2)o1`, the INHIBITION is -67.1%.
The result for `Cc1ccc(N2CCO[C@H]3CN(Cc4cccs4)C[C@H]32)nn1` reads -11.3%; that for `CCN1C[C@H]2[C@@H](C1)N(C(=O)Cc1ccsc1)CC[C@H]2OC`, -31.1%; that for `Cc1ccc(C(=O)N2C[C@@H]3CCN(C(C)C)C[C@@H]3C2)cn1`, -25%.
The result for `COCCn1cncc1Cn1ncc2ccccc2c1=O` reads -74.4%; that for `CCC(=O)NCC(=O)NCC(C)(C)c1cccc(Br)c1`, 87.2%.
On to `CNS(=O)(=O)c1cccc(C(C)NCc2ccccc2OC)c1` (centres undefined), for which the INHIBITION is 86.6%.
The result for `NCCC(Cc1ccccc1)c1ccco1` (centres undefined) reads 84.1%; that for `CN1CCN([C@@H]2CN(C(=O)Cc3ccsc3)[C@@H]3CCCO[C@H]23)CC1`, -66.9%; that for `CC(Cc1ccccc1Cl)NC(=O)Nc1cnn(CC(N)=O)c1` (centres undefined), -20.1%.
The result for `Cn1cc(CN2CCCC(CCc3ccc(F)c(F)c3)C2)cn1` (centres undefined) reads 71.2%; that for `CN1CCN([C@H]2COC[C@@H]3CN(Cc4cccnc4)C[C@@H]32)CC1`, -11.2%; that for `O=C(CN1CCCC(c2ccn[nH]2)C1)Nc1nc2c(s1)CCCC2` (centres undefined), 86.1%.
The result for `c1cc(CO[C@@H]2CC[C@H]3[C@H]2OCCN3CC2CCOCC2)ccn1` reads -52.1%.
For `COc1ccc(CC(C)(O)CNC(=O)c2cccs2)cc1` (centres undefined), the INHIBITION is reported as 89.1%.
With `CCN1CCN(C)C2(CCN(Cc3cccc(C)n3)CC2)C1=O`, the INHIBITION is recorded as -50.7%.
`CCN1C(=O)C2(CCN(CCN(C)C)CC2)c2ccccc21`: the INHIBITION is -56.2%.
Turning to `c1ccc2sc(N3CCCN(c4ncnc5c4CCNC5)CC3)nc2c1`, the INHIBITION was determined as 85.2%.
With `c1cnc(N2CCOCC3(CCCN(Cc4cc[nH]n4)C3)C2)nc1` (centres undefined), the INHIBITION is given as -63.1%.
In the case of `O=C(Cc1ccc(F)c(Br)c1)N1CCN(CCO)CC1`, the INHIBITION amounted to -1.34%.
Consider `O=C(NCC(=O)N1CCC2(CC1)OCCO2)c1ccoc1`, for which the INHIBITION is -196%.
Regarding `COc1cccc(CN2CCC(c3nn(CCN)c4nccnc34)C2)c1` (centres undefined), the INHIBITION is 89.1%.
`O=C1NC[C@H]2CN(C3CCOCC3)CCN12`: the INHIBITION was -118%.
Consider `Cc1cccc(CN2C[C@@H](NC(=O)C3CCC3)[C@H]3COC[C@H]32)n1`, for which the INHIBITION was -50.1%.
On to `O=C(COc1cccc(F)c1)N1C[C@@H](O)[C@H](N2CCCC2)C1`, for which the INHIBITION was -133%.
Turning to `O=C(C1CCOCC1)N1C[C@H]2CNC[C@H]2C1`, the INHIBITION came to 52.6%.
`Cc1ccccc1CN(CCN(C)C)Cc1ccc(S(C)(=O)=O)cc1`: the INHIBITION was found to be 80.4%.
As to `CCOc1ccc2nc(CN3CCC(CN)C3)ccc2c1` (centres undefined), the INHIBITION was determined as 85.5%.
The result for `COc1ccc(CC(=O)N2CCN(Cc3ccco3)C[C@@H]2C)cc1OC` reads -135%; that for `CC(C)(C)n1ncc2c1NC(=O)CSC2c1ccc2c(c1)OCO2` (centres undefined), -138%; that for `Cc1nc(-c2cc(Cl)c3c(c2)CC(CN)O3)c[nH]1` (centres undefined), 83.7%.
For the compound `COCCN1CCC2(C1)CN(c1ncccn1)C2`, the INHIBITION is on record as -85.3%.
The result for `Fc1ccc(Sc2ccccc2CNC2=NCCN2)cc1` reads 80.4%; that for `COc1cccc(CNC(C)C)c1OCc1ccc(C)cc1`, 73.7%.
With `CC(C)(C)n1cc(C2=CCN(CCc3ccccn3)CC2)cn1`, the INHIBITION is given as 45.2%.
For `O=C1[C@H]2CN(Cc3ccc(F)cc3)C[C@H]2CN1c1cncnc1`, the INHIBITION is on record as 2.38%.
With `CC(C)(O)CNc1ccc(C#N)c(C(F)(F)F)c1`, the INHIBITION is recorded as -74.3%.
The result for `Cc1ccsc1CN(CCCN(C)C)Cc1ccccn1` reads 77.9%.
In the case of `Cc1ccc(CN(CCN(C)C)Cc2c(C)nc3sccn23)o1`, the INHIBITION was found to be 84.6%.
Regarding `c1ccc(CN2CC[C@H]3CO[C@H](CNc4ncccn4)[C@H]3C2)cc1`, the INHIBITION is given as -6.23%.
Turning to `Cc1csc(CN2CCC[C@]3(C[C@@H](Oc4ccccn4)CO3)C2)n1`, the INHIBITION is recorded as -213%.
The result for `CCCN1CCN(C(=O)Cc2nc(-c3ccco3)oc2C)CC1` reads -36.9%; that for `CCCN1CCC2(Cc3ccccc3NC2=O)C1` (centres undefined), -3.59%; that for `O=C(CSc1ccccn1)N1CCN(CCO)[C@@H]2CS(=O)(=O)C[C@@H]21`, -35.4%.
With `COc1nc(C)ccc1CNc1cc(N2CCCC2CO)ncn1` (centres undefined), the INHIBITION is listed as -50.3%.
Turning to `c1ccc(-c2ncc(CN3CCC4(CCNCC4)C3)cn2)cc1`, the INHIBITION is reported as 10.6%.
The result for `COc1ccc(F)cc1C(=O)C1CCCN(Cc2ccc(C)s2)C1` (centres undefined) reads 17%; that for `FC(F)CNc1cnc(C2CCNCC2)cn1`, -139%; that for `CN(C)c1nc(N)nc(CN2CCC(c3ccccc3)CC2)n1`, 80.4%.
Turning to `COCCn1cc(C(=O)NCCS(N)(=O)=O)c2ccccc21`, the INHIBITION was -110%.
The result for `CN1CCN(c2ncccn2)CC12CCC(=O)N(CC1CC1)CC2` (centres undefined) reads -74.4%.
With `C[C@H]1C[C@H]2CN(Cc3ccccn3)CC[C@@H]2O1`, the INHIBITION stood at -8.95%.
As to `Cc1ccc(-n2nnc(CC(=O)N3CCN(C(C)C)CC3)c2C)cc1`, the INHIBITION was -42.3%.
For `Cc1cccc(CN2C(=O)CCC23CCNCC3)n1`, the INHIBITION is on record as -102%.
As for `Cn1cc(C2SCC(=O)Nc3c2cnn3C(C)(C)C)cn1` (centres undefined), the INHIBITION is -6.82%.
Regarding `CC(Cn1ccnc1)NCc1cc(Br)c2c(c1)OCO2` (centres undefined), the INHIBITION was 6.16%.
Take `CCN(CC)C[C@H]1CN2CC[C@H]1C[C@@H]2CNC(=O)Nc1ccsc1`: the INHIBITION is on record as 8.11%.
The result for `O=C(COc1ccc(Cl)cc1Cl)N1CCCSCC1CN1CCOCC1` (centres undefined) reads -30%; that for `O=C(c1cc(-n2cccc2)ccc1Cl)N1CCC2(CC1)OCCO2`, -6.62%.
Turning to `CC(C)Nc1ccc2nc(C3CCNCC3)nn2c1`, the INHIBITION is given as -54.1%.
For the compound `Cc1ccc(CC(=O)N2CCN(CC(O)C(C)(C)C)CC2)cn1` (centres undefined), the INHIBITION is on record as -202%.
On to `CCOC(=O)CN1C[C@@H]2OCCN(c3ncc(F)cn3)[C@@H]2C1`, for which the INHIBITION was -17.5%.
The result for `Cc1noc(C)c1CN1CC[C@H]2C[C@@H](c3ccncn3)O[C@@H]2C1` reads -98.1%; that for `CC(Cn1cccn1)NCc1csc2c1CCCC2` (centres undefined), 39.2%.
Turning to `CNCCc1nc2cc(F)ccc2[nH]1`, the INHIBITION was -61.7%.
With `CC(C)COc1ccc(C2SCC(=O)Nc3c2c(=O)[nH]n3C(C)C)cc1` (centres undefined), the INHIBITION is reported as -35.2%.
For `CNC(=O)[C@H]1C[C@@H]2CCN(Cc3ccncc3)C[C@H]2O1`, the INHIBITION is -70.6%.
As to `Cc1c(CC(=O)N2CCN(CC(F)(F)F)CC2)nnn1-c1ccccc1`, the INHIBITION is listed as -74%.
On to `CCN1CCN(C(=O)c2cn(Cc3ccccc3)c3ncccc23)CC1`, for which the INHIBITION is recorded as 20.5%.
For the compound `Cc1ccnc(NCCNC(=O)C2CC3(CCNCC3)CN2C)c1` (centres undefined), the INHIBITION was -81.4%.
As for `O=C1[C@@H]2CN(Cc3ccccn3)C[C@H]2CCN1c1cncnc1`, the INHIBITION was -99.9%.
As for `COCCN1CCN(S(=O)(=O)C2CC2)Cc2cccnc21`, the INHIBITION turned out to be -40.8%.
For the compound `CCNCCc1nc2cc(F)ccc2[nH]1`, the INHIBITION is reported as -115%.
The result for `Cc1cc(CN2CC[C@H]3OCC[C@@]3(C(=O)N3CCOCC3)C2)no1` reads -53.6%; that for `CCC(=O)N1CCN(Cc2cnc(C)nc2)[C@H]2CS(=O)(=O)C[C@H]21`, -106%.
Regarding `CC(C)N1CCCCC1c1nc(N(C)C)ncc1I` (centres undefined), the INHIBITION stood at 72%.
Take `CN(C)CCN1CCC(NC2CSCCc3ccccc32)CC1` (centres undefined): the INHIBITION is recorded as 76.5%.
With `Nc1nc2c(c(N3CCCC(c4nnc5ccccn45)C3)n1)CCNC2` (centres undefined), the INHIBITION is 84.8%.
As to `CO[C@@H]1CC[C@H]2[C@H]1OCCN2CC1CC1`, the INHIBITION is -30.3%.
On to `O=C1NC2(CCNCC2)CC1c1ccncc1` (centres undefined), for which the INHIBITION is recorded as -134%.
Regarding `O=C(NC1CC1)[C@H]1C[C@H]2OCC[C@H]2N(Cc2cccnc2)C1`, the INHIBITION is reported as -76.1%.
`Cc1oc(-c2ccco2)nc1CC(=O)N1CCN(C2CCC2)CC1`: the INHIBITION stood at -14.4%.
The result for `COc1ccc(CNC(C)Cn2cccn2)c(OC)c1OC` (centres undefined) reads -37.6%; that for `Cc1cccc(C)c1Nc1noc2c1CN(C(=O)c1ccnn1C)CC2`, 81.7%.
With `CC1CCN(C[C@H]2CN3CC[C@H]2C[C@@H]3CNC(=O)c2ccco2)CC1`, the INHIBITION is listed as -36.5%.
On to `CN1C(=O)C2(CCN(Cc3cccnc3)CC2)c2cccc(F)c21`, for which the INHIBITION is -61.4%.
For `Cc1cnc(C(=O)N2C[C@H]3CN(Cc4cccnc4)C[C@H]3C2)cn1`, the INHIBITION is -8.02%.
Regarding `CCCN1CCC[C@]2(CCC(=O)N2Cc2ccncc2)[C@H]1CC`, the INHIBITION is -97.5%.
As to `O=C(c1cc2cc(F)ccc2[nH]1)N1CCC(Nc2ccc(F)cc2)CC1`, the INHIBITION is recorded as -1.01%.
Regarding `O=C1CC2(CCN(Cc3ccccn3)C2)CN1c1cccnc1` (centres undefined), the INHIBITION is recorded as -14.1%.
The result for `Cc1cccc(CN2C(=O)C[C@H]3[C@@H]2CCN3Cc2nccs2)n1` reads -3.26%; that for `CCN(CC)C(=O)C1CCC2(CCNCC2)CO1` (centres undefined), -31.8%; that for `c1cnc(N2CCCC3(CCN(CC4CCC4)C3)C2)nc1` (centres undefined), 53.9%.
As to `COc1ccc(CC(=O)N2CCN(Cc3ccco3)C[C@@H]2C)cc1`, the INHIBITION is listed as -22.3%.
The result for `CN1Cc2ccccc2NC(=O)C12CCNC2` (centres undefined) reads -33.4%; that for `CCCN(CC)c1cc(C2CCNCC2)nc(C)n1`, -70.1%.
As for `CCC(O)CN1CCN(C(=O)Cc2cc(Cl)ccc2OC)CC1` (centres undefined), the INHIBITION was -17.7%.
As to `O=C(Cc1c[nH]c2ccccc12)N1CCC(Nc2ccccc2)CC1`, the INHIBITION is reported as -7.04%.
The result for `CN(C)C[C@@H]1CN(C2CCN(c3ccccc3Cl)CC2)C[C@@H]1CO` reads 74%; that for `CN1CCCC1CNC(=O)CCCOc1ccc(Cl)cc1` (centres undefined), 78.2%.
